Assay results reported in article PMC5540273 (PLoS ONE, 2017).
“And” between values parts separate entries of the source, which are not always exact repeats. Equal values may be shown once. Read-outs that look alike come from different tables or passages of the source.

What was measured:
DMPK = settings: concentration: 1 μM, replicates: in singlicate, n = 1
DRAK1 = test system: T1, DRAK1; settings: concentration: 1 μM, replicates: in singlicate, n = 1
T1 construct: gene STK17A

DRAK2 = test system: T2, DRAK2; settings: n = 1
T2 construct: gene STK17B

DYRK1A = settings: concentration: 1 μM, replicates: in singlicate; n = 1
DYRK1B = settings: concentration: 1 μM, replicates: in singlicate, n = 1
DYRK2 = settings: concentration: 1 μM, replicates: in singlicate, n = 1
EGFR = settings: concentration: 1 μM, replicates: in singlicate, n = 1
EIF2AK1 = settings: concentration: 1 μM, replicates: in singlicate; n = 1
EPHA1 = settings: concentration: 1 μM, replicates: in singlicate, n = 1
EPHA2 = settings: concentration: 1 μM, replicates: in singlicate, n = 1
[1] = concentration: 1 μM, replicates: in singlicate
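Also: KINOMEscan kinase panel screen.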

SMILES | %Inh (DMPK) [%] | %Inh (DRAK1) [%] | %Inh (DRAK2; [1]) [%] | %Inh (DYRK1A) [%] | %Inh (DYRK1B) [%] | %Inh (DYRK2) [%] | %Inh (EGFR) [%] | %Inh (EIF2AK1) [%] | %Inh (EPHA1) [%] | %Inh (EPHA2) [%] | %Inh (DMPK; 1 µM) | %Inh (DRAK1; 1 µM) | %Inh (DYRK1B; 1 µM) | %Inh (DYRK2; 1 µM) | %Inh (EGFR; 1 µM) | %Inh (EPHA1; 1 µM) | %Inh (EPHA2; 1 µM) | %Inh (DRAK2; 1 µM) [%]
Nc1nc(-c2ccc3c(N)n[nH]c3c2)cc(N2CCCC2)n1 [GSK2227430] | 0 | 73 | 0 | 9 | 4 | 37 | 2 | 0 | 0 | 12 |  |  |  |  |  |  |  | 
COC(=O)Nc1nc2cc(Oc3ccc(NC(=O)Nc4cc(F)ccc4F)cc3)ccc2[nH]1.Cl [GW701424] | 0 | 2 | 0 | 5 | 6 | 0 | 35 | 0 | 11 | 63 |  |  |  |  |  |  |  | 
O=C(NCCNc1ccnc(Nc2ccc(F)cc2)n1)c1cc2ccccc2s1 [GSK1379874] | 0 | 8 | 33 | 2 | 17 | 15 | 23 | 0 | 10 | 30 |  |  |  |  |  |  |  | 
CC(C)(CN)c1nc(-c2ccc(Cl)c(O)c2)c(-c2ccncc2)[nH]1.O=C(O)C(F)(F)F [SB-477794] |  |  | 0 | 0 |  |  |  | 0 |  |  | 0% and 98.6% | 0% and 5% | 0% and 5% | 0% and 5% | 70% and 47% | 97.1% and 95.8% | 26% and 33% | 
O=C(NOCC1CC1)c1ccc(F)c(F)c1Nc1ccc(I)cc1Cl | 0 | 0 | 21 | 0 | 0 | 0 | 0 | 0 | 3 | 0 |  |  |  |  |  |  |  | 
COCCNC(=O)c1ccc(-c2cc(C(=O)NC3CC3)cc(F)c2C)cc1 [GW868318] | 20 | 13 | 0 | 9 | 21 | 28 | 21 | 22 | 29 | 7 |  |  |  |  |  |  |  | 
CNc1ncnc2[nH]ncc12 [SKF-18355] | 0 | 10 | 0 | 0 | 0 | 37 | 0 | 0 | 0 | 0 |  |  |  |  |  |  |  | 
Cl.Nc1ncnc2occ(-c3ccc(NC(=O)Nc4cc(C(F)(F)F)ccc4F)cc3)c12 [SB-707548] | 0 | 0 | 0 | 0 | 0 | 14 | 30 | 0 | 79 | 97.5 |  |  |  |  |  |  |  | 
C[C@@H](Oc1cc(-n2cnc3ccc(NC(=O)NC(C)(C)C)cc32)sc1C(N)=O)c1ccccc1Cl [GSK346294] | 0 | 0 | 0 | 0 | 0 | 15 | 32 | 0 | 4 | 0 |  |  |  |  |  |  |  | 
CSc1ccc(-c2cc3ncnc(SCC(=O)O)c3s2)cc1 | 0 | 37 |  | 0 | 0 | 0 | 27 | 12 | 11 | 0 |  |  |  |  |  |  |  | 97.7
Cc1ccc(NC(=O)c2ccnc(N3CCN(C)CC3)c2)cc1-c1ccc(C(=O)NCC2CC2)cc1 [GW775604] | 7 | 0 | 0 | 0 | 0 | 0 | 0 | 0 | 0 | 0 |  |  |  |  |  |  |  | 
Cc1cccc(-c2nc(Nc3ccc4ncsc4c3)c3ccccc3n2)n1 [GW867588] | 0 | 0 | 0 | 3 | 0 | 33 | 2 | 0 | 0 | 0 |  |  |  |  |  |  |  | 
O=c1cc(N2CCOCC2)nc2n(Cc3cccc4ccccc34)ccn12 [GSK2333389] | 0 | 0 | 0 | 20 | 7 | 21 | 0 | 0 | 8 | 0 |  |  |  |  |  |  |  | 
COc1ccc(Nc2nccc(N3CCC(NC(=O)Nc4cccc(C(C)=O)c4)C3)n2)cc1 (centres unmarked) [GSK1379731] | 0 | 0 | 0 | 23 | 0 | 0 | 15 | 0 | 2 | 4 |  |  |  |  |  |  |  | 
NCC(NC(=O)c1cc(-c2cn[nH]c2)c(-c2ccnc3[nH]ccc23)s1)c1ccccc1.O=C(O)C(F)(F)F.O=C(O)C(F)(F)F (centres unmarked) [GSK1325775] | 95.8 | 90.6 | 0 | 44 | 35 | 79 | 4 | 0 | 13 | 0 |  |  |  |  |  |  |  | 
COc1ccc(S(=O)(=O)NC2CCN(c3cc(C)nc(Nc4cccc(C#N)c4)n3)CC2)cc1.O=C(O)C(F)(F)F [GSK1653539] | 0 | 0 | 0 | 6 | 39 | 12 | 18 | 0 | 0 | 0 |  |  |  |  |  |  |  | 
Cc1ccc(C(=O)NCC(N)=O)cc1-n1c(C)cc(OCc2ccc(F)cc2F)c(Br)c1=O | 0 | 0 | 5 | 0 | 0 | 0 | 11 | 0 | 25 | 40 |  |  |  |  |  |  |  | 
